# High-throughput results from PubChem.
# TLR4 MyD88 comp: inhibitors of human TLR4-MyD88 binding; O00206+Q99836; HeLa CL3-4 TLR4/MyD88 BLA complementation, FRET ratio; inhibition, % at 8.4 µM; 0.18% of 200,000 active; AID 861; in the data active = inhibition above about 25%;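 note: 0% = vehicle and 100% = reference inhibitor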
# Target sequence (O00206 whole entry, looked up): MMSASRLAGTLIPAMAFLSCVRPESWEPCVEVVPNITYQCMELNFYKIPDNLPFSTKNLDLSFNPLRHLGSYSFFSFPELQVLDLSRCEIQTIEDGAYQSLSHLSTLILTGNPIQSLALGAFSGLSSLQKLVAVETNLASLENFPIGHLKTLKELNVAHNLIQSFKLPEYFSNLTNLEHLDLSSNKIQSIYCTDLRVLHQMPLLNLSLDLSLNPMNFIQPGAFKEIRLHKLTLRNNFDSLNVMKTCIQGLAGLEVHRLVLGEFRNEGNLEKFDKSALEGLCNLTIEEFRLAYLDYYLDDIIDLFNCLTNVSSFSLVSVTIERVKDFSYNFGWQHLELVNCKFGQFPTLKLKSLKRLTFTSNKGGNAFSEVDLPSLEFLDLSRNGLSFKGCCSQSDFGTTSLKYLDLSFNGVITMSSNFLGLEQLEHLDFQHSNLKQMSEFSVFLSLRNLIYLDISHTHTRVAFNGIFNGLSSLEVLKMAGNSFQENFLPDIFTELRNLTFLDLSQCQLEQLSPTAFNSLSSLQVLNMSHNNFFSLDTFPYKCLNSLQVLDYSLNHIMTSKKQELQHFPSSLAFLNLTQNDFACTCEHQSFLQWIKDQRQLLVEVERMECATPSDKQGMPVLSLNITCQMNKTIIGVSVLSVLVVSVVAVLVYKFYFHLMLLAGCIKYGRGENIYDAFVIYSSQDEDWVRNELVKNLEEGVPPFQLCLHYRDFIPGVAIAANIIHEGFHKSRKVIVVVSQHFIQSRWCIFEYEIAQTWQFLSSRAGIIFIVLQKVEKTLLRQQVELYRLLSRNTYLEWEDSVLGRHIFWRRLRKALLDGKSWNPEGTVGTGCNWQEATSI
# Target sequence (Q99836 whole entry, looked up): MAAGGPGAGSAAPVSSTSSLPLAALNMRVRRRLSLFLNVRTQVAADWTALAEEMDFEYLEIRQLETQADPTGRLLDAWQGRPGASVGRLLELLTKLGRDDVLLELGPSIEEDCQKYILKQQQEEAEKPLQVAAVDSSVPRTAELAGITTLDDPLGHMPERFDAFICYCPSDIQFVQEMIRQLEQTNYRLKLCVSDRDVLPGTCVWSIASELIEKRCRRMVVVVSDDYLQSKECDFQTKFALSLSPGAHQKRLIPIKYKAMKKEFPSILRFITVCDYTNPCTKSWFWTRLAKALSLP
# TLR9-MyD88 block: inhibitors of human TLR9-MyD88 binding | Q9NR96+Q99836 | CHO BLA complementation TLR9-MyD88, CCF4 FRET ratio | 0.21% of 340,000 active | inhibition, % at 4.98 µM | AID 504734;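 active = inhibition above the mean over all tested compounds plus 3 SD, cut at about 21% in these data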;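 note: 0% = DMSO only wells and 100% = clavulanate BLA inhibitor control wells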
# Mcl1 Bid PPI: disrupts binding of human Mcl-1 to Bid peptide | TR-FRET Mcl-1/Bid-Dy647 peptide binding, 1536-well | inhibition, % at 21.7 µM | 0.97% of 220,000 active | AID 1021;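 active = compounds that cut the binding signal by more than half at the single screening dose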;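 note: His-tagged Mcl-1 with europium anti-His antibody binding Bid BH3 peptide; 0% = Mcl-1 plus peptide wells and 100% = peptide-only wells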
# Bim-Mcl-1: inhibitors of Bim-Mcl-1 interaction, human; Q07820; Bead-based flow cytometry, Bim peptide-Mcl-1 binding; inhibition, % at 10 µM; 0.1% of 190,000 active; AID 1009; in the data active = inhibition above about 40%;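 note: 0% = no compound tracer wells and 100% = peptide blocker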
# Mcl1 Noxa PPI: disrupts binding of human Mcl-1 to Noxa peptide | Q07820 | TR-FRET Mcl-1/Noxa peptide binding, 2 h | inhibition, % at 21.7 µM | 1.5% of 220,000 active | AID 1022;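 active = compounds that cut the protein-peptide binding signal by more than 50% relative to plate controls in a single-dose test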;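 note: His-tagged Mcl-1 with rhodamine Noxa BH3 peptide and terbium anti-His antibody; 0% = Mcl-1 plus Noxa peptide wells and 100% = peptide-only wells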
# NOD2 RIPK2 PPI: NOD2-RIPK2 protein interaction inhibition | O43353 | CHO BLA complementation NOD2-RIPK2, CCF4 ratio | inhibition, % at 4.98 µM | 0.38% of 360,000 active; in the data active = inhibition above about 21%;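 note: 0% = vehicle only and 100% = reference blocker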
# * marks the source's active call; other numbers are inactive results; nt = no result shown; ! = a repeat was not active. Rows were chosen to be rich in hits. Some 1.8% of all compounds tested hit in one or more screens of this group.
SMILES,TLR4 MyD88 comp,TLR9-MyD88 block,Mcl1 Bid PPI,Bim-Mcl-1,Mcl1 Noxa PPI,NOD2 RIPK2 PPI
O=[N+]([O-])c1ccc(O)c(N=Cc2sc3ccccc3c2O)c1,-2,-7,-85,-2,53*,-4
CCOc1ccc2nc(C)cc(Nc3ccc4c(c3)OCCO4)c2c1,-6,1,-22,3,15,-5
Cc1nc2ccccc2[nH]c1=O,nt,-3,59*,nt,12,-5
CN(C)c1ccc(C(CNC(=O)c2ccc(C#N)cc2)c2c[nH]c3ccccc23)cc1 (stereo not drawn),7,-8,-6,-1,79*,2
C1=CC2c3ccccc3NC(c3ccncc3)C2C1 (stereo not drawn),7,-4,-26,4,78*,-4
CC(C)c1onc(C(=O)N2CCC(C(N)=O)CC2)c1[N+](=O)[O-],nt,-3,12,nt,4,-8
O=C(Nc1ccc(F)c(Cl)c1)c1ccc2sc([C@@H]3O[C@H](CO)[C@H](O)[C@H](O)[C@H]3O)nc2c1,nt,nt,nt,nt,nt,4
COc1ccc(/C=N/n2c(-c3n[nH]c4c3CCC4)n[nH]c2=S)cc1OC,-22,0,-79,-6,65*,-6
CCOC(=O)c1ccc(NC(=O)CSc2nc(C)cc(=O)[nH]2)cc1,-10,-1,-4,-1,85*,4
Cc1c(N2C(=O)c3ccc4c5c(ccc(c35)C2=O)CC4)c(=O)n(-c2ccccc2)n1C,-3,-3,-26,0,96*,-8
Cc1ccc2nc(SCC(=O)N3CCC(Cc4ccccc4)CC3)nc(=O)n2c1,nt,1,nt,nt,nt,2
Cn1cc(-c2csc(C(O)c3ccc(F)c(F)c3)n2)cn1 (stereo not drawn),nt,nt,nt,nt,nt,3
CC(=O)c1ccc(OCC(O)CN2CCN(Cc3ccc4c(c3)OCO4)CC2)cc1 (stereo not drawn),0,6,52*!,0,28,4
COc1ccc(CCNC(=O)c2ccc(=O)[nH]n2)cc1OC,5,-4,100*,0,2,-13
COc1ccc(-n2c(SCC(=O)Nc3cc(C)on3)nc3c(c2=O)SC(C)C3)cc1 (stereo not drawn),nt,-1,nt,nt,nt,-1
Cc1ccc(-n2sc3ccccc3c2=O)cc1,8,5,-34,-10,27,15
COc1ccc2cc(-c3[nH]ncc3CN3CCCC3c3nonc3C)ccc2c1 (stereo not drawn),13,-11,1,-2,11,-2
CC(=O)c1ccc(N2CC(C)(C)C2=O)cc1,4,10,11,0,-12,-4
CCOc1ccc(NC(=O)NCC2CCN(c3ccc(OC)cc3)C2)cc1 (stereo not drawn),5,-1,-10,-4,-7,8
O=c1c(Cl)c(NCc2ccccc2)cnn1C12CC3CC(CC(C3)C1)C2,13,4,-9,1,15,-13
CCOC(=O)C1=C(c2ccccc2)N=c2s/c(=C\c3cc(OC)c(OC)c(OC)c3)c(=O)n2C1c1cccs1 (stereo not drawn),24,22*,-32,2,-23,11
C=CCNC(=O)/C(C#N)=C/c1cn(-c2ccccc2)nc1-c1ccc(OC)c([N+](=O)[O-])c1,-5,0,58*,-4,15,-11
O=C(O)CSc1nnc(-c2ccc(Cl)cc2Cl)n1Cc1ccccc1,nt,-7,nt,nt,nt,3
Cn1c(=O)c2c(nc(NCc3ccco3)n2CC(O)COc2ccccc2)n(C)c1=O (stereo not drawn),0,8,-12,-5,81*,-8
O=C(Nc1ccc2oc(-c3cccnc3)nc2c1)c1ccc2c(c1)OCCO2,-14,-8,41,11,53*,8
SMILES,TLR4 MyD88 comp,TLR9-MyD88 block,Mcl1 Bid PPI,Bim-Mcl-1,Mcl1 Noxa PPI,NOD2 RIPK2 PPI
C/C(=N\NC(=O)Cc1csc(N2CCOCC2)n1)c1ccccc1,-4,3,-26,0,6,-7
N/C(=N\N=C/c1ccc(Br)cc1)N/N=C\c1ccc(Br)cc1,1,-15,-10,40*,8,-2
CCCN(CCC)C(C(=O)Nc1cccc(OC)c1)c1ccccc1 (stereo not drawn),2,-7,95*,-1,-12,-12
O=C(NNC(=O)C1CCCC1)c1cc([N+](=O)[O-])cc([N+](=O)[O-])c1,nt,-4,nt,nt,nt,1
O=Cc1[nH]c2ccccc2c1N(C(=O)CCl)c1ccc([N+](=O)[O-])cc1,nt,-2,-60,nt,92*,-4
Cc1cc(/C=N/Nc2ccc([N+](=O)[O-])cn2)c(C)n1-c1ccc(C(=O)O)cc1,23,6,66*,5,99*,1
COc1cc(CN2CCNC(=O)C2CC(=O)N(C)CCC2CCOCC2)cc(OC)c1 (stereo not drawn),nt,13,nt,nt,nt,9
CCCOc1ccc(C2C3=C(Nc4nc(N)[nH]c(=O)c42)c2ccccc2C3=O)cc1 (stereo not drawn),nt,-12,-23,nt,49,-4
O=c1c(O)cccc2cc(O)c(O)c(O)c12,nt,-1,92*,nt,104*,-3
Cc1ccc(N=C2NC(=O)/C(=C/C=C/c3ccco3)S2)cc1,-7,2,-47,3,82*,2
COc1ccc(CN2CCN(S(=O)(=O)c3ccc(F)cc3)CC2)cc1OC,-3,-6,35,-1,13,4
Cc1cccc(NC(=O)C2CCCN(c3nc(C)cc(C)n3)C2)c1 (stereo not drawn),3,-7,-8,-1,5,2
CS(=O)(=O)c1ccc(C(=O)Nc2ccc(N3CCCC3)cc2)c(Cl)c1,-11,-6,-32,-1,67*,-6
O=C(CN1C(=O)NC2(CCCC2)C1=O)N1CCN(S(=O)(=O)c2cccc(C(F)(F)F)c2)CC1,nt,4,nt,nt,nt,-4
Cc1ccc(C)c(NC(=O)Cn2nc(-c3ccccc3)nc2-c2ccccc2)c1,7,-10,56*,2,-13,-11
Oc1ccc(/C=N/NC(=S)Nc2cccnc2)cc1O,13,-5,-58,-2,59*,-9
O=S(=O)(c1ccccc1)[C@@]1(c2ccc(Br)cc2)C[C@@H]2ON=C(c3ccccc3)[C@@H]2C1,nt,-1,nt,nt,nt,4
CCc1c(C)nc2ncnn2c1N1CCC(C(=O)Nc2ccccc2)CC1,6,-7,-3,1,-26,4
CC(C)c1ccc(S(=O)(=O)/N=C2\C=C(NS(=O)(=O)c3ccccc3)C(=O)c3ccccc32)cc1,nt,-5,nt,nt,nt,-9
COc1ccc(Cl)cc1NCC(=O)Nc1ccc(OC)c(S(=O)(=O)N2CCCCC2)c1,nt,-8,nt,nt,nt,4
S=c1[nH]cc(-c2ccccc2)[nH]1,nt,10,-72,nt,-3,-8
O=C(CN1C(=O)c2ccccc2C1=O)N1CCCCC1,-9,-2,99*,-2,20,0
Cn1cc(Cc2ccc(C(=O)N3CCCCC3)cn2)c2ccccc21,nt,nt,nt,nt,nt,4
Cn1nc2c3cc(F)ccc3n(Cc3ccc(F)cc3)cc-2c1=O,nt,9,nt,nt,nt,-6
CC1CCC2(CC1)OCC1(CCC3(COC4(CCC(C)CC4)OC3)C1=O)CO2 (stereo not drawn),0,3,-20,2,-7,1
